Among the data in PubChem BioAssay (Tox21) are Potency values, retold here.

Each structure is given as a SMILES string. Several values for one entry are separate records, joined by “and”; a condition that tells them apart may be missing. Identical values can stand only once. Inconclusive results are not listed. A call without a number means that no potency is given here. A structure can be active in one record and inactive in another. Activity calls are given as the source filed them. Calls follow the shape of the dose curve; as a rule, active = well fitted cell-killing curve with a large enough effect in the repeat runs; inconclusive = weak or mixed curves, or effect the other way; inactive = flat fitted curve, though single readings scatter.
Potency is read from the fitted curve at half-maximal effect.

The assay is described as follows: Caspase-3/7 induction in HepG2 cells by small molecules, qHTS cell viability counter screen (AID 1346981). Also: nearly all actives have a fitted effect of over 30% in size. The conditions noted are these: CellTiter-Fluor fluorescence, 17 h; series mostly up to 92.4 µM. The text has this: U.S. Tox21 Program National Center for Advancing Translational Sciences [NCATS] NIH Chemical Genomics Center [NCGC] U.S. Environmental Protection Agency [EPA] National Institutes of Environmental Health Sciences [NIEHS] National Toxicology Program [NTP] U.S. Food and Drug Administration [FDA] Tox21 Assay Overview: Apoptosis is a process of programmed cell death and plays a central role in the development of multicellular organisms. It is a highly regulated process and induces cell death by activating caspases, which are the members of cysteine aspartic acid-specific protease (caspase) family. Caspases involved in apoptosis are classified by their mechanism of action as initiator caspases (caspase-2, -8, -9 and -10) and executioner caspases (caspase-3, -6, and -7). Inhibition of apoptosis results in number of cancers, autoimmune diseases, inflammatory diseases and viral infection. To identify small molecule compounds that induce apoptosis, a homogeneous, luminescent Caspase-Glo 3/7 assay was used. Wild type HepG2 cells were used to screen Tox21 libraries for identifying caspase-3/7 activity inducers. Also cytotoxicity of the compounds was tested in parallel by measuring the cell viability using CellTiter-Fluor assay system in the same wells.
Tox21 Assay Protocol Summary: HepG2 cells were dispensed at 2,000 per well in 5uL of culture medium into white solid bottom 1536-well plates (Corning Life Sciences, Corning, NY) using a Multidrop Combi (Thermo Scientific, Waltham, MA) dispenser. The assay plates were incubated at 37 C and 5% CO2 for 5hr, and then 23nL of compounds dissolved in DMSO and positive control were transferred using a Pintool station ([…], San Diego, CA). The assay plates were incubated at 37C and 5% CO2 for 17hr. For cytotoxicity read, after 16hr incubation at 37C, 1uL CellTiter-Fluor reagent (Promega Corporation, Madison, WI) was added to each well of the assay plates using Flying Reagent Dispenser (FRD, Aurora Discovery, San Diego, CA). After 1hr incubation at 37C and 5% CO2, the fluorescence signal was quantified using a ViewLux plate reader (PerkinElmer, Shelton, CT).
Background: Quantitative high-throughput screening tests each substance at several concentrations.
Turning to `CN(C)[C@@H]1C(=O)C(C(N)=O)=C(O)[C@@]2(O)C(=O)C3=C(O)c4c(O)cccc4[C@@](C)(O)[C@H]3[C@H](O)[C@@H]12`, the Potency result was “inactive”.

Consider `O=C(O)c1ccccc1O`, for which the Potency result is “inactive”.

As for `CCCC[n+]1ccccc1`, the Potency result is “inactive”.

As for `CCOP(=S)(OCC)Oc1ccc2c(C)c(Cl)c(=O)oc2c1`, the Potency result is “inactive”.

Regarding `O=P1(N(CCCl)CCCl)NCCCO1` (stereo not given), the Potency result is “inactive”.

On to `O=S(=O)(O)O`, for which the Potency result was “inactive”.

`CCC[N+]1(C)CCCCC1`: the Potency entry was “inactive”.

As to `Nc1ccc(-c2ccc(N)c(Cl)c2)cc1Cl`, the Potency was 9.04 µM (active) and 54.5 µM (active).

Regarding `COP(=O)(OC)C(O)C(Cl)(Cl)Cl` (stereo not given), the Potency entry is “inactive”.

In the case of `CCCCCCCCCCn1cc[n+](C)c1`, the Potency result is “inactive”.

As for `Cc1cc(Cl)ccc1N`, the Potency result is “inactive”.

Take `CCCC[n+]1ccccc1C`: the Potency result was “inactive”.

As to `O=C(O)CCl`, the Potency result was “inactive”.

For the compound `CCCCCCn1cc[n+](C)c1`, the Potency result is “inactive”.

In the case of `CCCCCCCCCCCCn1cc[n+](C)c1`, the Potency was 24.5 µM (active) and inactive.

Take `N#CS`: the Potency entry is “inactive”.

`O=[N+]([O-])O`: the Potency entry was “inactive”.

Turning to `CCCn1cc[n+](C)c1`, the Potency entry is “inactive”.

On to `C1CCC(NC2CCCCC2)CC1`, for which the Potency entry was “inactive”.

`CCCC[n+]1cccc(C)c1`: the Potency result is “inactive”.

`CC(=O)[O][Hg][c]1ccccc1`: the Potency is 5.4 µM (active) and 5.45 µM (active) and 11.9 µM (active).

On to `CCCC[N+]1(C)CCCCC1`, for which the Potency result is “inactive”.

In the case of `CCCCn1cc[n+](C)c1`, the Potency result was “inactive”.

For `CCNc1nc(Cl)nc(NCC)n1`, the Potency result was “inactive”.

For `O=C(O)CC(O)(CC(=O)O)C(=O)O`, the Potency entry is “inactive”.

For the compound `O=C(O)C(Cl)(Cl)Cl`, the Potency result is “inactive”.

For `Oc1ccccc1-c1ccccc1`, the Potency result is “inactive”.

For `CC(=O)O`, the Potency entry was “inactive”.

Consider `COc1ccccc1N`, for which the Potency result is “inactive”.

Turning to `CC[N+]1(C)CCCC1`, the Potency entry is “inactive”.

For `CCCC[n+]1ccc(C)cc1`, the Potency result was “inactive and 19.4 µM (active)”.

For `Nc1ccc(Cl)cc1`, the Potency entry was “inactive”.

`CC(Cl)(Cl)C(=O)O`: the Potency entry is “inactive”.

Regarding `CCCCCCCCn1cc[n+](C)c1`, the Potency result was “inactive”.

As for `C=CCOC(Cn1ccnc1)c1ccc(Cl)cc1Cl` (stereo not given), the Potency entry is “inactive”.

As to `Nc1ccccc1`, the Potency entry is “inactive”.

With `CC[n+]1ccccc1`, the Potency result is “inactive and 19.2 µM (active)”.

`CCCCCCCCCCCCCC[P+](CCCCCC)(CCCCCC)CCCCCC`: the Potency was 13.7 µM (active) and 19.5 µM (active) and inactive.

For `O=c1[nH]c(=O)n(Cl)c(=O)n1Cl`, the Potency entry is “inactive”.

For the compound `Cc1cc(Cl)ccc1OCC(=O)O`, the Potency result is “inactive”.
